Results reported in PubChem BioAssay (EPA / NIEHS).
Calls of active or inactive are those of the source. How the source made its calls: active means hit-call score of the fitted dose curve at least 0.9, where 1 is the maximum; inactive means score below 0.9.

Experiments:
Details in all cases: mRNA level, 48 h; actives raise or lower the signal
[1] = read-out: ABC Transporter (ABCC2), ABCC2 (gene 1244); experiment: LTEA_HepaRG_ABCC2: Life Technologies and Expression Analysis (LTEA) Assay for ABC Transporter (ABCC2) using HepaRG (AID 2283464)
How it was run: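 HepaRG cells were plated 48 h, switched to serum-free induction medium, then exposed in duplicate for 48 h to 8 concentrations (top 100 uM, half-log steps, 0.5% DMSO). ABCC2 mRNA was measured by qRT-PCR normalized to ACTB/GAPDH/POLR2A; bidirectional fitting versus DMSO.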

[2] = read-out: Broad substrate specificity ATP-binding cassette transporter ABCG2 (Homo sapiens) (UniProt Q9UNQ0); experiment: LTEA_HepaRG_ABCG2: Life Technologies and Expression Analysis (LTEA) Assay for ABC Transporter (ABCG2) using HepaRG (AID 2283465)
How it was run: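 Gene expression of ABCG2 in HepaRG liver cells is quantified by qRT-PCR following 48 h exposure across an eight-point series topping at 100 uM. Values come from bidirectional fitting relative to DMSO vehicle.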

[3] = read-out: ATP-citrate lyase (ACLY), ACLY (gene 47); experiment: LTEA_HepaRG_ACLY: Life Technologies and Expression Analysis (LTEA) Assay for ATP-citrate lyase (ACLY) using HepaRG (AID 2283466)
How it was run: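 ACLY expression changes in human HepaRG liver cells are quantified by qRT-PCR after 48 h exposure to test chemicals (maximum 100 uM, half-log steps). Values are fitted in both directions relative to 0.5% DMSO vehicle.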

[4] = read-out: Peroxisomal acyl-coenzyme A oxidase 1 (ACOX1) gene, ACOX1 (gene 51); experiment: LTEA_HepaRG_ACOX1: Life Technologies and Expression Analysis (LTEA) Assay for Peroxisomal acyl-coenzyme A oxidase 1 (ACOX1) gene using HepaRG (AID 2283467)
How it was run: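 Human HepaRG hepatic cultures, 48 h treatment with test chemicals up to 100 uM. ACOX1 expression read by qRT-PCR relative to 0.5% DMSO vehicle.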

[5] = read-out: Alkaline Phosphatase, Placental (ALPP) gene, ALPP (gene 250); experiment: LTEA_HepaRG_ALPP: Life Technologies and Expression Analysis (LTEA) Assay for Alkaline Phosphatase, Placental (ALPP) gene using HepaRG (AID 2283468)
How it was run: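 Differentiated human HepaRG cells were plated and cultured 48 h, then exposed in duplicate for 48 h in serum-free induction medium to eight half-log concentrations from 100 uM in 0.5% DMSO. ALPP mRNA was measured by TaqMan qRT-PCR, normalized to ACTB, GAPDH, POLR2A.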

[6] = read-out: Bcl-2 (BAD) gene, BAD (gene 572); experiment: LTEA_HepaRG_BAD: Life Technologies and Expression Analysis (LTEA) Assay for Bcl-2 (BAD) gene using HepaRG (AID 2283469)
How it was run: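 Activity values reflect up- or down-regulation of BAD mRNA in human HepaRG hepatic cells treated 48 h in serum-free medium, with eight-point half-log dosing capped at 100 uM and 0.5% DMSO vehicle.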

[7] = read-out: Bcl-2 (BAX) gene, BAX (gene 581); experiment: LTEA_HepaRG_BAX: Life Technologies and Expression Analysis (LTEA) Assay for Bcl-2 (BAX) gene using HepaRG (AID 2283470)
How it was run: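 Gene expression measured by Fluidigm qRT-PCR with three housekeeping genes for normalisation. HepaRG cells, plated 48 h beforehand, treated 48 h at up to 100 uM (8-point, half-log) in 0.5% DMSO. Bidirectional fitting versus DMSO.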

[8] = read-out: adenosine kinase (ADK) gene, ADK (gene 132); experiment: LTEA_HepaRG_ADK: Life Technologies and Expression Analysis (LTEA) Assay for adenosine kinase (ADK) gene using HepaRG (AID 2283471)
How it was run: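 HepaRG (human liver), 48 h chemical exposure, 8-pt half-log series, top 100 uM, 0.5% DMSO vehicle. Readout: ADK mRNA by qRT-PCR vs housekeeping genes; bidirectional curve fit relative to DMSO baseline.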

[9] = read-out: Alpha-fetoprotein (AFP) gene, AFP (gene 174); experiment: LTEA_HepaRG_AFP: Life Technologies and Expression Analysis (LTEA) Assay for Alpha-fetoprotein (AFP) gene using HepaRG (AID 2283472)
How it was run: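 AFP transcript measured by TaqMan qRT-PCR with three housekeeping genes for normalization, after 48 h chemical treatment of HepaRG cells (top 100 uM, half-log steps, 0.5% DMSO). Gain or loss fitted against vehicle.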

[10] = read-out: BCL2L11 (gene 10018); experiment: LTEA_HepaRG_BCL2L11: Life Technologies and Expression Analysis (LTEA) Assay for Bcl-2 (BCL2L11) gene using HepaRG (AID 2283473)
How it was run: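 Differentiated human HepaRG cells in serum-free induction medium were exposed in duplicate for 48 h to eight concentrations (top 100 uM, half-log steps, 0.5% DMSO). BCL2L11 mRNA was quantified by TaqMan qRT-PCR, normalized to ACTB/GAPDH/POLR2A, bidirectional fit versus DMSO.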

[11] = read-out: Apolipoprotein A-V (APOA5) gene, APOA5 (gene 116519); experiment: LTEA_HepaRG_APOA5: Life Technologies and Expression Analysis (LTEA) Assay for Apolipoprotein A-V (APOA5) gene using HepaRG (AID 2283474)
How it was run: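 Differentiated human HepaRG cells were exposed in duplicate for 48 h to eight half-log concentrations from 100 uM in 0.5% DMSO. APOA5 mRNA was quantified by TaqMan qRT-PCR, normalized to ACTB, GAPDH and POLR2A, and fitted bidirectionally against DMSO.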

[12] = read-out: Bcl-2 (BID) gene, BID (gene 637); experiment: LTEA_HepaRG_BID: Life Technologies and Expression Analysis (LTEA) Assay for Bcl-2 (BID) gene using HepaRG (AID 2283476)
How it was run: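 Duplicate 48 h treatments of HepaRG cells in serum-free induction medium spanned 100 uM downward in half-log steps, 0.5% DMSO. Transcript change quantified by qRT-PCR against three housekeeping genes, fitted up or down versus DMSO.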

[13] = read-out: Caspase-3 (Homo sapiens) (UniProt P42574); experiment: LTEA_HepaRG_CASP3: Life Technologies and Expression Analysis (LTEA) Assay for cysteine-aspartic acid protease (CASP3) using HepaRG (AID 2283477)
How it was run: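 Differentiated human HepaRG cells in serum-free induction medium were exposed 48 h to 8-point half-log concentrations from 100 uM (0.5% DMSO vehicle). CASP3 mRNA was measured by qRT-PCR, normalised to ACTB, GAPDH and POLR2A, with bidirectional fitting against DMSO.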

[14] = read-out: Cytochrome P450 (CYP24A1), CYP24A1 (gene 1591); experiment: LTEA_HepaRG_CYP24A1: Life Technologies and Expression Analysis (LTEA) Assay for Cytochrome P450 (CYP24A1) using HepaRG (AID 2283478)
How it was run: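 Differentiated HepaRG cells, pre-cultured 48 h, were exposed in duplicate for 48 h in serum-free induction medium to 8 half-log concentrations (top 100 uM, 0.5% DMSO). CYP24A1 mRNA was quantified by TaqMan qRT-PCR, normalized to ACTB/GAPDH/POLR2A, fitted bidirectionally versus DMSO.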

[15] = read-out: Cytochrome P450 (CYP1A2), CYP1A2 (gene 1544); experiment: LTEA_HepaRG_CYP1A2: Life Technologies and Expression Analysis (LTEA) Assay for Cytochrome P450 (CYP1A2) using HepaRG (AID 2283479)
How it was run: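 Differentiated human HepaRG cells in serum-free induction medium were exposed in duplicate for 48 h to 8-point half-log concentrations up to 100 uM in 0.5% DMSO. CYP1A2 mRNA measured by qRT-PCR, normalized to ACTB, GAPDH, POLR2A; bidirectional fit vs DMSO.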

[16] = read-out: cysteine-aspartic acid protease (CASP8), CASP8 (gene 841); experiment: LTEA_HepaRG_CASP8: Life Technologies and Expression Analysis (LTEA) Assay for cysteine-aspartic acid protease (CASP8) using HepaRG (AID 2283480)
How it was run: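 Concentration-response in duplicate up to 100 uM (half-log steps, 0.5% DMSO) on differentiated HepaRG cultures for 48 h. Expression change of CASP8 mRNA is determined by TaqMan qRT-PCR with housekeeping-gene normalization.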

[17] = read-out: Cytochrome P450 (CYP2B6), CYP2B6 (gene 1555); experiment: LTEA_HepaRG_CYP2B6: Life Technologies and Expression Analysis (LTEA) Assay for Cytochrome P450 (CYP2B6) using HepaRG (AID 2283481)
How it was run: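 Differentiated HepaRG cells, serum-free induction medium, exposed 48 h in duplicate to 8-point half-log concentrations from 100 uM in 0.5% DMSO. CYP2B6 mRNA by qRT-PCR, normalized to ACTB, GAPDH, POLR2A; bidirectional fit versus DMSO.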

[18] = read-out: Cytochrome P450 2C19 (Homo sapiens) (UniProt P33261); experiment: LTEA_HepaRG_CYP2C19: Life Technologies and Expression Analysis (LTEA) Assay for CYP2C19 using HepaRG (AID 2283482)
How it was run: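 Differentiated human HepaRG cells were exposed for 48 h in serum-free induction medium to 8 concentrations (top 100 uM, half-log steps, 0.5% DMSO). CYP2C19 mRNA was measured by qRT-PCR, normalized to ACTB/GAPDH/POLR2A, and fitted bidirectionally against DMSO.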

[19] = read-out: CYP2C8 (gene 1558); experiment: LTEA_HepaRG_CYP2C8: Life Technologies and Expression Analysis (LTEA) Assay for CYP2C8 using HepaRG (AID 2283483)
How it was run: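 This is a transcriptional endpoint in HepaRG cultures: 48 h exposure, highest concentration 100 uM. CYP2C8 mRNA is quantified by TaqMan qRT-PCR.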

Measured: AC50

Sequence of Broad substrate specificity ATP-binding cassette transporter ABCG2 (Homo sapiens) (Q9UNQ0 whole entry, looked up): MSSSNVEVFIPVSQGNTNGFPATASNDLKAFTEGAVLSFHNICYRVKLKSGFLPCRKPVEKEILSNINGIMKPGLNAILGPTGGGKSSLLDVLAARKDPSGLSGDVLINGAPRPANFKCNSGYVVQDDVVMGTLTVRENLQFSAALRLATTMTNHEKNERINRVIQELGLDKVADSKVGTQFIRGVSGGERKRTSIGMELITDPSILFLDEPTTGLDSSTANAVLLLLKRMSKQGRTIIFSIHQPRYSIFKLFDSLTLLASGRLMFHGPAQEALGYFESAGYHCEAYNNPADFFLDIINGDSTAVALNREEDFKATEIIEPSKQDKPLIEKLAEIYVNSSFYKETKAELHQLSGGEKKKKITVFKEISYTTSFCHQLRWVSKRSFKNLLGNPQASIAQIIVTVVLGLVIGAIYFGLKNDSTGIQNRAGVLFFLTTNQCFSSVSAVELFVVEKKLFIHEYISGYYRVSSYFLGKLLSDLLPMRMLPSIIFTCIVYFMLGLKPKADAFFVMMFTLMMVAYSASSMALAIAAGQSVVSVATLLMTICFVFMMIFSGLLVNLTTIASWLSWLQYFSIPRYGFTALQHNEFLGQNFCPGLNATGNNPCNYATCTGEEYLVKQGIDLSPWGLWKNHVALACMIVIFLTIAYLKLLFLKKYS
Sequence of Caspase-3 (Homo sapiens) (P42574 whole entry, looked up): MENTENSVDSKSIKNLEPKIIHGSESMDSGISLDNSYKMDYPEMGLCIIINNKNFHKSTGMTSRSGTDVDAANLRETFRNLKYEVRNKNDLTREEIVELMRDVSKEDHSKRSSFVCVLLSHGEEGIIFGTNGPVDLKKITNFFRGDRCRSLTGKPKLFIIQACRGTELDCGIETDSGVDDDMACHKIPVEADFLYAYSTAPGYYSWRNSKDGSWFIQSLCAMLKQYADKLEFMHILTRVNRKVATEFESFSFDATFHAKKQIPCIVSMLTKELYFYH
Sequence of Cytochrome P450 2C19 (Homo sapiens) (P33261 whole entry, looked up): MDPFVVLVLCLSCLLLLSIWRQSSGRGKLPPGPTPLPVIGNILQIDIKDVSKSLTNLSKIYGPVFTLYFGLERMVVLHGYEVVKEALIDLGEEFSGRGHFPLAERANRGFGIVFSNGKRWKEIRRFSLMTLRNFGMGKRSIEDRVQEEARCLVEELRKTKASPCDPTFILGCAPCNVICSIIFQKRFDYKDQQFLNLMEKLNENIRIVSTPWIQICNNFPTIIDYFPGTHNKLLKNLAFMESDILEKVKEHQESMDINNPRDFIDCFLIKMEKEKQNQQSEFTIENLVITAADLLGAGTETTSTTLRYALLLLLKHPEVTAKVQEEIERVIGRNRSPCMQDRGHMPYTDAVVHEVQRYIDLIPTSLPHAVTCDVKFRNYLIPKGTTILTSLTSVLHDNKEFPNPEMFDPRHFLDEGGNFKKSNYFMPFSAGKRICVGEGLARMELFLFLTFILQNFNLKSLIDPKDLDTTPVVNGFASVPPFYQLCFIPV

CCc1ccc(O)c(C(C)(C)C)c1
active: [12] 0.00367 µM
inactive: all other assays above

O=C1CN(N=Cc2ccc([N+](=O)[O-])o2)C(=O)N1
active: [2] 50 µM | [5] 75 µM | [17] 50 µM | [19] 50 µM
not listed: [18]
inactive: all other assays above

CCCCCCCCCCCCCCO
active: [15] 50 µM
not listed: [18]
inactive: all other assays above

Cn1cc[nH]c1=S
not listed: [15] | [18]
inactive: all other assays above

O=C(O)c1cccc(C[C@@H]2COc3ccc(OCc4nc5cc(F)ccc5s4)cc3[C@@H]2O)c1
active: [5] 80 µM | [9] 68.7 µM | [11] 81.1 µM | [17] 92 µM | [18] 83.9 µM | [19] 84.2 µM
inactive: all other assays above

OC(CCl)CCl
not listed: [18]
inactive: all other assays above

c1ccc2cc3ccccc3cc2c1
active: [15] 18.7 µM | [17] 13.2 µM
not listed: [18]
inactive: all other assays above
